Rows were chosen to be rich in hits. Some 4.7% of all compounds tested hit in one or more screens of this group.
HepG2 tox = qHTS for Inhibitors of TGF-b: Cytotox Counterscreen | HepG2 CAGA-GFP viability, ATP luminescence, 18 h | Potency, µM (top dose mostly 46.1 µM), inactives show at the highest dose activity change, negative = cytotoxicity, most hits filed as cytotoxic | 410,000 compounds, 0.76% hits; also: potency is read from the fitted curve at half-maximal effect
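HepG2 CAGA-GFP cells (1000/well, DMEM with 1% FBS) received compound, then TGF-beta at 500 pg/mL final, and were incubated 18 hours at 37 degrees C. Viability was read by CellTiter-Glo luminescence. Media-only wells were set as complete cell-killing and DMSO as no toxicity.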
TGFb SMAD3 inh = qHTS for Inhibitors of TGF-b. 410,000 compounds, 1.2% hits. AID 588855, 2011. HepG2 CAGA-GFP TGF-b/SMAD3 reporter, GFP fluorescence, 18 h; TGF-beta stimulated, 500 pg/mL final. Potency, µM (top dose mostly 46.1 µM), without a hit: top-dose activity, negative = inhibition, hits mostly inhibitors; also: potency is read from the fitted curve at half-maximal effect; % is scaled to controls: 0 for no effect and ±100 for the full control effect; nearly all actives have a fitted effect of over 65% in size
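HEPG2 CAGA-GFP reporter cells (1000/well, DMEM with 1% FBS) received compounds, then recombinant TGF-beta at 500 pg/mL final for 18 hours at 37 degrees C. Per-cell GFP summed per well was normalised to unstimulated and stimulated DMSO controls before curve fitting.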
ATXN viability = Viability Counterscreen for Primary qHTS for Inhibitors of ATXN expression; 400,000 compounds, 0.49% hits; Potency, µM (top dose mostly 56.7 µM), usual class: cytotoxic; S2 cells (HEK-293 line with an ATXN2-luciferase reporter) viability, CellTiter-Fluor protease fluorescence, 24 h; also: potency is read from the fitted curve at half-maximal effect; nearly all actives have a fitted effect of over 40% in size
DRD3 antagonist = qHTS of D3 Dopamine Receptor Antagonist: qHTS | max response, negative = inhibition, % | 360,000 compounds, 2.5% hits | D3R cells, DiscoveRx beta-arrestin luminescence, antagonist mode; hits give low values | D(3) dopamine receptor (Homo sapiens), P35462; in the data active = max response below about -50%; inconclusive = no clear call, values can overlap the other calls; also: % is scaled to controls: 0 for no effect and ±100 for the full control effect
Target sequence (P35462 whole entry, looked up): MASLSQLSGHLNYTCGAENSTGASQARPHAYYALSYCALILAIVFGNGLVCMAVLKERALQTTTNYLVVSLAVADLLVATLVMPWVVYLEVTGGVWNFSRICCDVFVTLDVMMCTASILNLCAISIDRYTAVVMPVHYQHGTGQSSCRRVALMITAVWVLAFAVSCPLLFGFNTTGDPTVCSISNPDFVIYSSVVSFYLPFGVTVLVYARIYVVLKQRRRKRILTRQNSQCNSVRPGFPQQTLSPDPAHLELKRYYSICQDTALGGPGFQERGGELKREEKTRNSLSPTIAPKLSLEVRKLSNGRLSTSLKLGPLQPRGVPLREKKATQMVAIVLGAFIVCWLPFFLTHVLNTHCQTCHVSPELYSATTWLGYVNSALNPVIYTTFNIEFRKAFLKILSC
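Cells plated overnight at 1500 cells/well, then exposed to library compounds with dopamine controls for 90 minutes at 37 degrees C. DiscoveRx reagent added for 30–60 minutes at room temperature; luminescence read, quantitative HTS format.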
D3 ag = qHTS of D3 Dopamine Receptor Agonist: qHTS. D3R DiscoveRx beta-arrestin cells, luminescence, 90 min. max activation, %. 410,000 compounds, 0.58% hits. AID 652048, 2013; in the data active = max activation above about 30%; also: 0% is about no effect
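Cells at 1500/well, incubated overnight, then treated with pinned compounds (dopamine as control) for 90 min at 37 degrees C. DiscoveRx reagent added for 30 - 60 minutes at room temperature; luminescence read.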
ATXN2 expr inh = Primary qHTS for Inhibitors of ATXN expression; Potency, µM (series often up to 57 µM), for the others: top-dose activity change, negative = inhibition, most hits filed as inhibitors; 360,000 compounds, 0.72% hits; HEK-293 ATXN2-luciferase reporter, luminescence, 24 h; also: potency is read from the fitted curve at half-maximal effect; % is scaled to controls: 0 for no effect and ±100 for the full control effect; nearly all actives have a fitted effect of over 55% in size
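ATXN2-luciferase reporter cells (luciferase flanked by upstream and downstream ATXN2 gene portions) were treated 24 h at 37 °C with compounds at up to 57 uM. SteadyGlo luminescence gave expression; GF-AFC fluorescence gave viability.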
Active calls of the source: *; i = inactive; ? = inconclusive; / = no result given; ! = not active in a repeat; [ ] = dose if it differs, or a comment. Unless noted, calls follow the shape of the dose curve; as a rule, active = well fitted curve in the direction sought with a large enough effect; inconclusive = small, poorly fitted or top-dose-only effect, or another doubt; inactive = no such curve, though single readings can be large; an effect the other way counts as inactive or inconclusive.

SMILES	HepG2 tox	TGFb SMAD3 inh	ATXN viability	DRD3 antagonist	D3 ag	ATXN2 expr inh
CC(=O)OC[C@H]1O[C@@](COC(C)=O)(O[C@H]2O[C@H](COC(C)=O)[C@@H](OC(C)=O)[C@H](OC(C)=O)[C@H]2OC(C)=O)[C@@H](OC(C)=O)[C@@H]1OC(C)=O	/	/	i	/	-5	9%
CSc1ccc(OC2(C)CCN(Cc3cc4ccccc4o3)C2)cc1 (stereo unspecified)	-12%	1%	i	-74*	-5	5%
CCOc1cc(CNc2ccc(O)cc2)cc(Cl)c1OCc1ccccc1	-95%	?	22µM*	/	-8	32µM*
Cc1ccc(/C(O)=C2/C(=O)C(=O)OC2c2ccc(Cl)cc2)cc1 (stereo unspecified)	-37%	1%	i	-19	-10	-7%
COc1ccc2[nH]c3c(c2c1)CCN1C(=O)C(CC(=O)NCCN2CCOCC2)C[C@H](C(=O)N2CCCCC2)[C@@]31CCc1ccccc1 (stereo partly specified)	6%	28%	i	-9	30*	6%
COc1ccccc1NC(=O)CSc1nc2c(oc3ccccc32)c(=O)n1C	4%	0%	i	67	31*	-4%
CCOc1ccc(NC(=O)CCN2CCN(c3ccccc3OC)CC2)cc1	4%	-2%	i	-91*	-14	-7%
Cc1cccc(C(=O)Nc2ccc(C(=O)/C=C/c3ccncc3)cc2)c1	-52%	11µM*	i	?	-15	1%
C=C1CCN([C@@H](CC(C)C)C(=O)NCCC(C)C)S(=O)(=O)c2ccccc21	-22%	-3%	i	-50*	-24	-13%
CCCc1nc2ccccc2c(C(=O)OCC(=O)Nc2ccc(S(=O)(=O)N3CCOCC3)cc2)c1CC	-4%	?	?	36	32*	?
CCC(c1nnnn1Cc1ccccc1)N(Cc1ccccc1)Cc1cc2cc(C)ccc2[nH]c1=O (stereo unspecified)	-15%	?	/	/	/	/
CN=c1scc(-c2ccccc2F)n1/N=C/c1ccc(O)c(O)c1O	6%	?	i	11	107*	34%
Nn1c(-c2cccc(Br)c2)n[nH]c1=S	24%	14%	i	-85*	-15	-11%
COc1ccc(OCCN2CCC(C(=O)NC(c3ccc(Cl)cc3)c3cccnc3)CC2)cc1 (stereo unspecified)	-34%	31%	i	20	-15	-21%
O=C(O)Cn1nnnc1SCC(=O)Nc1ccccc1F	0%	?	i	12	-3	-6%
CCOc1cc(/C=C/c2ccc3cccc([N+](=O)[O-])c3n2)ccc1O	-35%	13µM*	?	?	-3	-8%
COc1ccc(CCNC(=O)Cn2nc(C)n3c(cc4cc(F)ccc43)c2=O)cc1OC	-2%	-2%	i	/	6	0%
O=C1C(=O)c2c(ccc3ccccc23)-c2ccccc21	-4%	?	5µM*	-53*	-14	3.2µM*
OC(c1cccc(Cl)c1)c1ncc(-c2ccc(Oc3ccccc3)cc2)[nH]1 (stereo unspecified)	11µM*	18µM*	/	24	2	?
CCOc1ccccc1NC(=O)c1nc(S(=O)(=O)Cc2cccc(C)c2)ncc1Cl	-21%	?	32µM*!	-96*	-23	-12%
Cc1nn(-c2ccccc2)c2[nH]c(=O)c(CNCCN3CCOCC3)cc12	-32%	7%	i	-66*	2	7%
O=C(N/N=C/c1cccc2cccnc12)c1ccccc1O	-16%	?	3.5µM*	-53*	-15	/
CC(=O)NC(C)c1ccc(Oc2ccc(OC(C)C)cc2)cc1 (stereo unspecified)	/	/	/	/	/	11%
CSc1ccc(/C=C/c2nc3ccccc3n2S(=O)(=O)c2cccc(Cl)c2)cc1	-96%	-6%	i	/	3	?
C/C(=N\Nc1ccc(Cl)c(C(=O)O)c1)c1ccccn1	-2%	12%	25µM*	-10	-3	-14%
SMILES	HepG2 tox	TGFb SMAD3 inh	ATXN viability	DRD3 antagonist	D3 ag	ATXN2 expr inh
O=C(CCS(=O)(=O)c1ccccc1)N(Cc1cccnc1)c1nc2c(Cl)cccc2s1	0%	4µM*	/	/	-2	/
Oc1cc(NCCN2CCOCC2)cc2cccnc12	-94%	?	?	/	/	32µM*
O=C(Nc1ccc(C(F)(F)F)cc1)c1cc(S(=O)(=O)NCC2COc3ccccc3O2)ccc1F (stereo unspecified)	18µM*	-1%	i	-2	-2	-17%
CN(CCOc1ccc(F)cc1)Cc1ccccc1	14%	-13%	i	-69*	-15	-5%
CNC(=O)c1c(I)c(NC(=O)CCCCC(=O)Nc2c(I)c(C(=O)O)c(I)c(C(=O)NC)c2I)c(I)c(C(=O)O)c1I	/	/	i	/	/	-4%
COc1cc(NC(=O)COCc2cc(-c3ccc4c(c3)OCO4)on2)c(OC)cc1Cl	3%	23%	/	/	8	/
C=C1/C(=C\C=C2/CCC[C@]3(C)[C@@H]([C@H](C)OCCC(C)(C)O)CC[C@@H]23)C[C@@H](O)C[C@@H]1O	/	/	i	/	0	/
CCn1c(=O)cc(SCC(=O)NCCCN2CCN(c3ccc(F)cc3)CC2)c2ccccc21	-60%	-3%	i	-68*	-49	9%
CCCCN1CC(c2nc3ccccc3n2CCCCOc2c(C)cccc2C)CC1=O (stereo unspecified)	-118%	?	?	/	-14	22µM*
Cc1ccc(C(=O)c2ccccc2C(=O)OCC(=O)Nc2cccc([N+](=O)[O-])c2)cc1	13%	?	i	17	-15	4%
CCCCCCC[n+]1ccc(/C=C/c2c[nH]c3ccccc23)cc1	-18%	177%	/	/	/	/
CCOC(=O)N(C)c1c(CC)nc2c(OCc3ccc(Cl)cc3Cl)cccn12	-10%	-17%	?	-28	-12	?
CCc1ccc(NC(=O)c2cc3c(=O)n(Cc4cccs4)ccc3nc2C)cc1	-32%	?	?	/	-17	?
CCC(C)[C@H]1CNC(=O)C(=O)N1CCCc1cc(OC)c(OC)c(OC)c1 (stereo partly specified)	-3%	?	i	6	8	2%
Nn1c(Cc2ccccc2)nc2ccccc2c1=O	1%	8%	/	?	-16	-13%
COc1ccc(-c2cc3nc(C)c(CCC(=O)Nc4ccccc4C(C)=O)c(C)n3n2)c(OC)c1	0%	2%	i	/	1	-34%
O=C(NCc1nc(-c2ccc(C(F)(F)F)cc2)no1)Nc1ccc(OC(F)(F)F)cc1	-90%	11µM*	?	-7	-2	?
Cc1ccc(C(=O)N/N=C\c2ccc(-c3ccc(Cl)c(Cl)c3)o2)cn1	-96%	11µM*	?	22	-26	?
N#CC1(c2ccc(F)cc2)CCC(=O)CC1	/	/	i	/	/	-1%
O=C(Nc1ccc(OC(F)F)c(Cl)c1)Nc1ccc2c(c1)OCO2	11µM*	?	?	-5	-5	-12%
CC(C)OC(=O)c1c(NS(=O)(=O)c2ccccc2)sc2c1CCCC2	-77%	?	i	-89*	-2	-18%
COc1ccc(OCc2cccc(C(=O)Nc3cc(C)on3)c2)cc1	-12%	?	i	13	-1	2.2µM*

Compound activity (PubChem)
